A structure can be active in one record and inactive in another. Active and inactive are the calls of the source. How the source made its calls: active means hit-call score of the fitted dose curve at least 0.9, where 1 is the maximum; inactive means score below 0.9.
Experiment: CCTE_Shafer_MEA_dev_network_spike_number: CCTE's Neural Network Formation Assay for Number of Network Spikes, Shafer Lab (AID 2284048);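 further: synchronized bursts across electrodes counted on days 5 7 9 12 and integrated as AUC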;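 on AC50: fit as a loss of signal meaning fewer network spikes than DMSO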
Procedure: CCTE_Shafer_MEA_dev assay is conducted using Axion Biosystems 48 well microelectrode array (MEA) plates and Maestro recording system. Each well of the MEA plate contains a grid of 16 microelectrodes embedded in the culture surface. Electrically active cells, such as neurons, can be cultured over the electrodes, and electrical activity in these cells can be recorded extracellularly. The spontaneous firing of neurons is captured from each electrode on a microsecond timescale providing both temporally and spatially precise data. […] The CCTE_Shafer_MEA_dev assay uses primary cultures of rat cortical neurons. Recordings are made on days post-plating 5, 7, 9 and 12. As these cultures mature over time, neural networks develop functional activity and form cohesive networks in which electrical activity can be highly coordinated. CCTE_Shafer_MEA_dev_network_spike_number is 1 of 19 assay components of the CCTE_Shafer_MEA_dev assay. It measures the number of network spikes (temporally-clustered groups of action potential firing across multiple electrodes) during a recording in a microelectrode array (MEA) using Axion Biosystems Maestro 768 channel amplifier with the AxIS adaptive spike detector. To collapse across multiple recordings made on days post-plating 5, 7, 9 and 12, the trapezoidal area-under-the-curve of the component is calculated.Data from the assay component CCTE_Shafer_MEA_dev_network_spike_number was analyzed into 1 assay endpoint. This assay endpoint, CCTE_Shafer_MEA_dev_network_spike_number, was analyzed in the negative analysis fitting direction relative to DMSO as the negative control and baseline of activity. Using a type of functional reporter, gain or loss-of-signal activity can be used to understand electrical activity.
On the day prior to culture, each well was coated thoroughly with 150 uL of 0.05% polyethyleneimine (PEI, Sigma Cat P3143) in 50 mM HEPES (Sigma Cat H7523) at a pH of 8. The plate was incubated at 37C for one hour. PEI was rinsed out with 500 uL of sterile water three times. Plates were stored at 4C until the day of culture. This culture was plated at a seeding density of 1.5 x 10^5 cells/well on a 48-well MEA plate, prepared as described above. Cells were administered via a 25 uL media/laminin ([…]; Sigma Cat L2020-1MG) drop directly onto the microelectrode array, as adding the cells with the laminin results in better attachment than pre-coating with laminin. After 2 hours, an additional 475 uL of cortical media was added and the cells returned to the incubator. Exposure starts at day 0 of plating and is continued over twelve days of network development until the experiment is terminated. Cells are fed with fresh medium on DIV 5 and 9, following the recordings on those days. The entire volume of media in the well is exchanged and any vehicle or compound treatment is renewed. Complete details are found in OP-NHEERL/ISTD/SBB/TJS/2015-03-r0 (available on request, email shafer.tim@epa.gov). Measurement of the electrical activity is non-invasive, and recordings can be made from the same plate over multiple different days of the culture. In cortical neurons, this allows for the measurement of extracellular action potentials over the period during which networks form in the MEA plate.

Row | SMILES | outcome | AC50
1 | CC1CCCC1.[C-]#[O+].[C-]#[O+].[C-]#[O+].[Mn] | inactive | 
2 | CNC(=N[N+](=O)[O-])NCC1CCOC1 (stereo not given) | inactive | 
3 | CCOP(=O)(OCC)SCSCC | inactive | 
4 | C/C(=C/C=C/[C@@H](C)C(=O)O)[C@H]1CN[C@H](C(=O)O)[C@H]1CC(=O)O | inactive | 21.8 nM (active)
5 | CCC[CH2][Sn]([CH2]CCC)([CH2]CCC)[O][Sn]([CH2]CCC)([CH2]CCC)[CH2]CCC |  | 56.4 nM (active)
6 | CC(=O)[O-].[Tl+] | inactive | 
7 | c1ccc2c(c1)cc1ccc3cccc4ccc2c1c34 | inactive | 
8 | COP(=O)(OC)SCN1C(=O)c2ccccc2C1=O | inactive | 
9 | CC1(C)[C@@H](C=C(Cl)Cl)[C@@H]1C(=O)O[C@@H](C#N)c1ccc(F)c(Oc2ccccc2)c1 | inactive | 
10 | C=CCN1CC[C@]23c4c5ccc(O)c4O[C@H]2C(=O)CC[C@@]3(O)[C@H]1C5 | inactive | 
11 | COC(=O)[C@H]1[C@@H](OC(=O)c2ccccc2)C[C@@H]2CC[C@H]1N2C | inactive | 
12 | C#CCN(C)[C@H](C)Cc1ccccc1 | inactive | 
13 | [CH3][Hg][Cl] |  | 86.7 nM (active)
14 | CC1(C)C(C=C(Cl)Cl)C1C(=O)O[C@H](C#N)c1cccc(Oc2ccccc2)c1 (stereo not given in full) |  | 7660 nM (active)
15 | CCOP(=S)(OCC)SCS(=O)C(C)(C)C (stereo not given) | inactive | 
16 | CC1(C)[C@H](C=C(Cl)Cl)[C@@H]1C(=O)O[C@@H](C#N)c1cccc(Oc2ccccc2)c1 |  | 4810 nM (active)
17 | C[n+]1ccc(-c2ccccc2)cc1 | inactive | 
18 | Cc1ccc(OP(=O)(Oc2ccc(C)cc2)Oc2ccc(C)cc2)cc1 (tested in a mixture with another compound) | inactive | 
19 | C[C@H](N)Cc1ccccc1 | inactive | 
20 | O=C(O)CNCP(=O)(O)O | inactive | 

Row | SMILES | outcome | AC50
21 | CCC1(c2ccccc2)C(=O)NC(=O)NC1=O | inactive | 
22 | Brc1ccc(Oc2ccc(Br)cc2Br)c(Br)c1 | inactive | 
23 | CP(=O)(O)CCC(N)C(=O)O (stereo not given) | inactive | 
24 | CCOP(=O)(OCC)SCSC(C)(C)C | inactive | 
25 | CCCCC(CC)COC(=O)c1cc(Br)c(Br)c(Br)c1Br (stereo not given) | inactive | 
26 | Cn1nc(C(F)(F)F)c(CS(=O)(=O)C2=NOC(C)(C)C2)c1OC(F)F | inactive | 
27 | CC1(C)[C@H](C(=O)O[C@H](C#N)c2cccc(Oc3ccccc3)c2)[C@@H]1C=C(Br)Br |  | 853 nM (active)
28 | CCOP(=O)(OCC)OC(Cl)C(Cl)(Cl)Cl (stereo not given) |  | 833 nM (active)
29 | CC1(C)[C@H](C=C(Cl)Cl)[C@H]1C(=O)OCc1c(F)c(F)cc(F)c1F |  | 23300 nM (active)
30 | CCOP(=O)(Oc1cnc(C(C)(C)C)nc1)OC(C)C (stereo not given) | inactive | 
31 | O.O.O.O.O.[Cd+2].[Cd+2].[Cl-].[Cl-].[Cl-].[Cl-] |  | 117 nM (active)
32 | [CH3][Sn]([CH3])[CH3] |  | 94.4 nM (active)
33 | CC1(C)C(C=C(Cl)c2ccc(Cl)cc2)C1C(=O)OC(C#N)c1ccc(F)c(Oc2ccccc2)c1 (stereo not given) |  | 14400 nM (active)
34 | CN1C(=O)CN=C(c2ccccc2)c2cc(Cl)ccc21 | inactive | 
35 | O=[As]O |  | 1280 nM (active)
36 | CN[C@]1(c2ccccc2Cl)CCCCC1=O | inactive | 
37 | NCCc1cc(O)c(O)cc1O | inactive | 
38 | CC(=O)[O-].CC(=O)[O-].O.O.O.[Pb+2] |  | 2980 nM (active)
39 | c1ccc2cc3c(cc2c1)-c1cccc2cccc-3c12 | inactive | 

Reference: PubChem BioAssay (EPA / NIEHS)
